An excerpt weighted towards active compounds, which were near 8% of everything screened.
KB-3-1 cytotox – KB-3-1 parental cell cytotoxicity; Potency, µM (doses to about 46.1 µM), most hits filed as cytotoxic; KB-3-1 viability, CellTiter-Glo ATP luminescence, 72 h; AID 1347075; 1.4% of 400,000 active; further: on the % scale 0 is the no-effect control and ±100 the full control effect; nearly all actives have a fitted effect of over 60% in size
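Screening of KB-3-1 cells (DMEM, 10% FBS, phenol-red free) ran from lowest to highest compound concentration; after 72 h at 37 °C viability was read luminescently and curves fitted.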
MCF10A rerep – induces DNA re-replication in MCF 10a normal breast cells; 2.9% of 350,000 active; MCF 10A DNA re-replication, Hoechst nuclear intensity, 48 h; Potency, µM (doses to about 46.1 µM), without a hit: at the highest dose activity, positive = re-replication, most hits filed as activators; AID 624296; further: % of control where 0% means no effect; nearly all actives have a fitted effect of over 50% in size
HT1080NT lethal – kills 2HG-producing HT-1080-NT fibrosarcoma cells; AID 686970; HT-1080-NT fibrosarcoma viability, CellTiter-Glo ATP luminescence, 48 h; 1.6% of 360,000 active; Potency, µM (titrated, usually from 46.1 µM), for the others: at the highest dose activity, negative = less viability, hits mostly cytotoxic;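 further: NT is the 2HG producing partner of a matched IDH1 knockdown line; 0% = DMSO-treated cells and -100% = media-only wells without cells; nearly all actives have a fitted effect of over 55% in size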
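Read-out is CellTiter-Glo luminescence after 10 minutes at room temperature, following 48 hours' compound treatment of HT-1080-NT cells (750 cells/well, RPMI, 5% FBS, 37 degrees C).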
SW480 rereplic – DNA re-replication induction in SW480 cells | SW480 DNA re-replication, Hoechst DNA content imaging, 48 h | 1.8% of 340,000 active | AID 624297 | Potency, µM (series often up to 46.1 µM), without a hit: at the highest dose re-replication activation, hits mostly activators; further: % of control where 0% means no effect; nearly all actives have a fitted effect of over 55% in size
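Hoechst fluorescence of nuclei (405 nm excitation, 500-530 nm emission) measured by plate-scanning imager after 48 hr compound exposure at 37 C; re-replication scored as increased number of nuclei with elevated intensity.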
HT1080 IDH1KD tx – HT-1080 IDH1 knockdown cell toxicity (counter line) | Potency, µM (titrated, usually from 46.1 µM), for inactives: top-dose activity, negative = toxicity, actives largely listed as cytotoxic | AID 686971 | 2% of 360,000 active | HT-1080 IDH1 knockdown viability, ATP luminescence, 48 h;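 further: 0% = DMSO wells and -100% = cell-free medium wells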
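IDH1KD HT-1080 cells, 750/well, RPMI + 5% FBS; compound pinned after 2 h settling; 48 h, 37 °C; CellTiter-Glo luminescence; % activity normalised to DMSO and no-cell wells; curves fitted, classed by r2 and efficacy.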
KB-V1 MDR tox – kills drug-selected multidrug resistant KB-V1 cells; 3.4% of 400,000 active; Potency, µM (series often up to 46.1 µM), usual class: cytotoxic; KB-V1 MDR cells viability, CellTiter-Glo, 72 h; further: on the % scale 0 is the no-effect control and ±100 the full control effect; nearly all actives have a fitted effect of over 60% in size
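Potencies derive from concentration-effect curves fitted to normalized luminescence (CellTiter-Glo) of KB-V1 cells treated for 72 h at 37 degrees C in phenol-red-free DMEM containing 10% FBS.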
Numbers without * were called inactive; [ ] = dose if it differs, or a comment. The call rests on the fitted dose curve; in most records, active means well fitted curve in the direction sought with a large enough effect; inconclusive means small, poorly fitted or top-dose-only effect, or another doubt; inactive means no such curve, though single readings can be large; an effect the other way counts as inactive or inconclusive. Potency means the concentration at half of the fitted maximal effect.

Screening Cc1ccc(OCC(=O)N2CCN(c3nnc(-c4ccccc4)c4ccccc34)CC2)cc1 returned KB-3-1 cytotox inconclusive, MCF10A rerep inconclusive, HT1080NT lethal inconclusive, SW480 rereplic inconclusive, HT1080 IDH1KD tx inconclusive and KB-V1 MDR tox 4.1µM*.
For COc1ccccc1-c1nnc(NC(=O)CCS(=O)(=O)c2ccc(F)cc2)o1 the results were KB-3-1 cytotox inactive, HT1080NT lethal -16%, HT1080 IDH1KD tx -18% and KB-V1 MDR tox inactive.
For COCCn1c(COc2ccc(OC)cc2)nc2ccccc21 the results were KB-3-1 cytotox inactive, MCF10A rerep -1%, HT1080NT lethal -5%, SW480 rereplic -2%, HT1080 IDH1KD tx -6% and KB-V1 MDR tox 8.2µM*.
Screening COc1ccc(CCNC(=O)CCc2c(C)nc3c4c(C)cc(C)nc4nn3c2C)cc1OC returned KB-3-1 cytotox inactive and KB-V1 MDR tox inactive.
CCN1CSC(=S)N(Cc2ccccc2)C1 was read as KB-3-1 cytotox inconclusive, MCF10A rerep inconclusive, HT1080NT lethal -9%, SW480 rereplic 18µM*, HT1080 IDH1KD tx 1% and KB-V1 MDR tox inactive.
Screening CCn1cc(C(=O)NCCCO)c(=O)c2cc(F)c(N3CCN(C)CC3)cc21 returned KB-3-1 cytotox inactive, MCF10A rerep 4%, HT1080NT lethal 11%, SW480 rereplic 8%, HT1080 IDH1KD tx 6% and KB-V1 MDR tox inactive.
For CCCCCCc1cc2cc(S(=O)(=O)c3ccc(F)cc3)c(=O)oc2cc1O the results were KB-3-1 cytotox inactive, MCF10A rerep 2.3µM*, HT1080NT lethal inconclusive, SW480 rereplic 4.6µM*, HT1080 IDH1KD tx inconclusive and KB-V1 MDR tox inconclusive.
`Cc1c(NC(=O)COC(=O)C(c2ccc(Cl)cc2)C(C)C)c(=O)n(-c2ccccc2)n1C` (stereo not drawn) gave KB-3-1 cytotox inconclusive, MCF10A rerep 4%, HT1080NT lethal 2%, SW480 rereplic 4%, HT1080 IDH1KD tx 2% and KB-V1 MDR tox 8.2µM*.
For O=C(NCCN1CCOCC1)c1cc(-c2cccs2)on1 the results were KB-3-1 cytotox inactive, MCF10A rerep -6%, HT1080NT lethal inconclusive, SW480 rereplic -4%, HT1080 IDH1KD tx inconclusive and KB-V1 MDR tox 16µM*.
Screening CCOc1ccccc1CNc1ccc(O)cc1 returned KB-3-1 cytotox inconclusive, MCF10A rerep inconclusive, HT1080NT lethal 23µM*, SW480 rereplic inconclusive, HT1080 IDH1KD tx inconclusive and KB-V1 MDR tox inactive.
c1ccc(CCn2c(SCc3ccccc3)nnc2-c2ccncc2)cc1 was read as KB-3-1 cytotox inactive, MCF10A rerep -3%, HT1080NT lethal -5%, SW480 rereplic -4%[9.22 µM], HT1080 IDH1KD tx -2% and KB-V1 MDR tox inactive.
For CN(Cc1ccccc1)S(=O)(=O)c1ccc(Cl)c(C(=O)NCc2ccncc2)c1 the results were KB-3-1 cytotox inactive, MCF10A rerep 19%, HT1080NT lethal -6%, SW480 rereplic 8%, HT1080 IDH1KD tx -9% and KB-V1 MDR tox inconclusive.
`COc1cccc(-c2cc(C(=O)Nc3cc(OC)c(OC)c(OC)c3)no2)c1` gave KB-3-1 cytotox inconclusive, MCF10A rerep 3.7µM*, HT1080NT lethal inconclusive, SW480 rereplic inconclusive, HT1080 IDH1KD tx inconclusive and KB-V1 MDR tox 3.7µM*.
Screening O=C1OCc2nc3cc4c(cc3c(-c3ccc(F)cc3)c21)OCO4 returned KB-3-1 cytotox inactive, MCF10A rerep -3%, HT1080NT lethal 4%, SW480 rereplic -18%, HT1080 IDH1KD tx -6% and KB-V1 MDR tox inactive.
For CCc1n[nH]c(=S)n1/N=C/c1cccc2ccccc12 the results were KB-3-1 cytotox 6.5µM*, MCF10A rerep inconclusive, HT1080NT lethal -4%, SW480 rereplic -6%[9.22 µM], HT1080 IDH1KD tx -6% and KB-V1 MDR tox 5.8µM*.
